The supplement of paper PMC10849652
About 7,900 targets were measured; listed, in parts, are those with a hit and a random draw of the rest. About 0.6% of all pairs of compound and target were hits.

Compound: c1cn2cc(-c3ccc4cn[nH]c4c3)nc(Nc3ccc(N4CCOCC4)cc3)c2n1 [entospletinib]
Test: log2 fold change, soluble protein after heating vs DMSO (PISA); higher = thermal stabilisation; K562 cells, 10 uM, 30 min; active = over 0.2 and 3.5 SD of the protein, either way, in both replicates (recomputed)
Outline: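 K562 cells at 2×10^6 cells/mL were given 10 μM compound for 30 min. Aliquots then went through 3 min of heating across 48°C-58°C, were pooled, and were extracted in PBS with 0.5% NP-40 at 4°C, and the supernatant after 21,000xg for 90 min was quantified by TMTpro 16plex LC-MS/MS with channel sums equalised. Thermal stability relative to control samples, from duplicates, is given as log2 fold change.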

Sequence of UniProt Q99719 (Q99719 whole entry, looked up): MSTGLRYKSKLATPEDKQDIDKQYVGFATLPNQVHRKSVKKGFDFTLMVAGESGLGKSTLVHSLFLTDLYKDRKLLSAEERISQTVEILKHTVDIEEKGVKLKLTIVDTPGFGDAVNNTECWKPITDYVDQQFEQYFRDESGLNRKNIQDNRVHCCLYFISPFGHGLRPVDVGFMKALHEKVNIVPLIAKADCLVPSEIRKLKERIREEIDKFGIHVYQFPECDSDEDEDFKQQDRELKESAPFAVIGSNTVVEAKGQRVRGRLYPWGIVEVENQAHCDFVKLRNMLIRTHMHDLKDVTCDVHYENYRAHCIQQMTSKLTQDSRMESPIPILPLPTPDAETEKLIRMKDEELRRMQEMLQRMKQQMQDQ
Sequence of UniProt Q9BVS4 (Q9BVS4 whole entry, looked up): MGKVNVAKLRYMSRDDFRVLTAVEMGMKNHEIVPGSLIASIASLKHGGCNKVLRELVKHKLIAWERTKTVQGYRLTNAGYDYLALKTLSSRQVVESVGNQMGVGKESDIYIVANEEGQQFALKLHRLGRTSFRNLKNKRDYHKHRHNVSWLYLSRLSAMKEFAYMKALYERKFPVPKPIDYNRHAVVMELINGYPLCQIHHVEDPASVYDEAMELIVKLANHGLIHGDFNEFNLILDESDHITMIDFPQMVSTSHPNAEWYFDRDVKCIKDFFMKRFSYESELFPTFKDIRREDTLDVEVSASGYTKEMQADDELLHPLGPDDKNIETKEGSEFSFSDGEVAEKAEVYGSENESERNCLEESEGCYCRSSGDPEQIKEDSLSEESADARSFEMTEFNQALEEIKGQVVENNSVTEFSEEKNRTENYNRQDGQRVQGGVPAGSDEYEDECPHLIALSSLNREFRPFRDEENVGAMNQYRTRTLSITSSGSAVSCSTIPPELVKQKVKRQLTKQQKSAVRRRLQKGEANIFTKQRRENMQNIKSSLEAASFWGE
Sequence of UniProt Q96T51 (Q96T51 whole entry, looked up): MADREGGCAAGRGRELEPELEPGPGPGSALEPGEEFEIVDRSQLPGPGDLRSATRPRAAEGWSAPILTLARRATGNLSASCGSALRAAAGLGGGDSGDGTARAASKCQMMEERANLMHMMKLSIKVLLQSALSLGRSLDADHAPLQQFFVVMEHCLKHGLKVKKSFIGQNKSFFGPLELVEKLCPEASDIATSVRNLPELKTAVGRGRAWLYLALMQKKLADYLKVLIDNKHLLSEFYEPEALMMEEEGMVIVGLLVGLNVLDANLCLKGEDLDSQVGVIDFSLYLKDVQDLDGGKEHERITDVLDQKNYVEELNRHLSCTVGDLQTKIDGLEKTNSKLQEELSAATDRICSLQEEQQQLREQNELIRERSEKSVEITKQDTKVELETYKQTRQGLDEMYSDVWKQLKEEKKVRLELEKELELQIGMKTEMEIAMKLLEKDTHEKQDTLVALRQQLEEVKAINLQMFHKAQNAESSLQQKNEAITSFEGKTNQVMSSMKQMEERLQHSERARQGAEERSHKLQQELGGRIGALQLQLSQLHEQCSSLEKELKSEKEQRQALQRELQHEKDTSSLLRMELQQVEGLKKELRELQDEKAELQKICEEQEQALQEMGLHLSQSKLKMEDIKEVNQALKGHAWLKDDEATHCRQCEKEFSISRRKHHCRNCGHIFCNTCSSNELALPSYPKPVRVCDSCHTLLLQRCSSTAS
Sequence of UniProt Q9HB40 (Q9HB40 whole entry, looked up): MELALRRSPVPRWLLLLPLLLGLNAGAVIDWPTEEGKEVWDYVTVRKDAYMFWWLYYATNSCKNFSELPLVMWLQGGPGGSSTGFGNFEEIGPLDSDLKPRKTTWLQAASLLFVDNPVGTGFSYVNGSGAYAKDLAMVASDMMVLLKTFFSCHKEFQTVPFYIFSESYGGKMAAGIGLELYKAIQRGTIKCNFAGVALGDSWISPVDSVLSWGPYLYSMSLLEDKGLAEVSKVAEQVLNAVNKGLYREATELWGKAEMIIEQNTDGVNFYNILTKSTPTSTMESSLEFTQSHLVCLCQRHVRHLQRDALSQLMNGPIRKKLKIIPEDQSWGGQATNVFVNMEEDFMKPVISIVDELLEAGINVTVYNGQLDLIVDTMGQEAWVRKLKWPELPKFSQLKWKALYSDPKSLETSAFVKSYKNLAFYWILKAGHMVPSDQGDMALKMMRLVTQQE
Sequence of UniProt Q9BWJ5 (Q9BWJ5 whole entry, looked up): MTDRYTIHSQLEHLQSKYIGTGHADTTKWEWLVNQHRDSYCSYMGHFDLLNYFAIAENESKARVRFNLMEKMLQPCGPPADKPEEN
Sequence of UniProt Q8N122 (Q8N122 whole entry, looked up): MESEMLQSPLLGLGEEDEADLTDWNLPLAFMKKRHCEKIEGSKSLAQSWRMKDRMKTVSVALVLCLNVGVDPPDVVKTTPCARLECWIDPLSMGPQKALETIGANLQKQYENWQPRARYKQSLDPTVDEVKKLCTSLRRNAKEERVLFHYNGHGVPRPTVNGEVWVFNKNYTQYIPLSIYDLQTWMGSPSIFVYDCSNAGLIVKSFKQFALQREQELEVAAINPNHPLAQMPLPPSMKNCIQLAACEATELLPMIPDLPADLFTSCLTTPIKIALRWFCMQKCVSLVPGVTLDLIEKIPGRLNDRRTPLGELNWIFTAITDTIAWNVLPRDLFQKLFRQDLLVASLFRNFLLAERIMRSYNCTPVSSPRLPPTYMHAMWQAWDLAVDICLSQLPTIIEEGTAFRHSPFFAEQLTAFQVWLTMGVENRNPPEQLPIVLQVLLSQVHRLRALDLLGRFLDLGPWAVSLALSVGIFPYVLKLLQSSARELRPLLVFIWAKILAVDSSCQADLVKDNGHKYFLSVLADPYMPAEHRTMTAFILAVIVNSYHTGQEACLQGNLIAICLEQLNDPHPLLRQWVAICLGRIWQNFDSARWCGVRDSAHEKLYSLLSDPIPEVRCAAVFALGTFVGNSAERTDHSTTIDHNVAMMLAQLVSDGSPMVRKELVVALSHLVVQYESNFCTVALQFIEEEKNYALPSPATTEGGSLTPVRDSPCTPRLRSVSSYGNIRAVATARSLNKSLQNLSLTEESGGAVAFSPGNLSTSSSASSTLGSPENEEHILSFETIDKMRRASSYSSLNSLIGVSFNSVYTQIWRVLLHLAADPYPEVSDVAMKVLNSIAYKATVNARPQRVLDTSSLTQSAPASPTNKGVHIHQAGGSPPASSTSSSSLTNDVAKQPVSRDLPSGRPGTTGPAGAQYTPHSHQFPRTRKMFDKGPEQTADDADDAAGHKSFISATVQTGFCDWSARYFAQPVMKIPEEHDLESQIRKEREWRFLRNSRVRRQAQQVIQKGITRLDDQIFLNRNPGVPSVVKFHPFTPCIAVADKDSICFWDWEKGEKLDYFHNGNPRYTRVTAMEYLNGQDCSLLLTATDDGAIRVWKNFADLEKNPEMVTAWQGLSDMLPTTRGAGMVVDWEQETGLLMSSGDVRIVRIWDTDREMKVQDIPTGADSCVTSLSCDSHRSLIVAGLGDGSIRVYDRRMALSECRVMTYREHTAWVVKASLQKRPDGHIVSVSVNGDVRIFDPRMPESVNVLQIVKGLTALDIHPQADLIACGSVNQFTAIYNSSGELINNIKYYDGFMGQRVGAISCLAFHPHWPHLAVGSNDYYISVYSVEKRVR
Sequence of UniProt Q9H082 (Q9H082 whole entry, looked up): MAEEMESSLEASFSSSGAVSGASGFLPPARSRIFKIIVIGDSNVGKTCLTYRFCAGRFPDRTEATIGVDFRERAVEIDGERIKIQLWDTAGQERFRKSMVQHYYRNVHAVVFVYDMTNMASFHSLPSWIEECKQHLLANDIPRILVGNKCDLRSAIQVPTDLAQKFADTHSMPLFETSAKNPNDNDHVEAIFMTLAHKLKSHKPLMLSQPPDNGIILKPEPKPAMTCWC
Sequence of UniProt Q9BXP2 (Q9BXP2 whole entry, looked up): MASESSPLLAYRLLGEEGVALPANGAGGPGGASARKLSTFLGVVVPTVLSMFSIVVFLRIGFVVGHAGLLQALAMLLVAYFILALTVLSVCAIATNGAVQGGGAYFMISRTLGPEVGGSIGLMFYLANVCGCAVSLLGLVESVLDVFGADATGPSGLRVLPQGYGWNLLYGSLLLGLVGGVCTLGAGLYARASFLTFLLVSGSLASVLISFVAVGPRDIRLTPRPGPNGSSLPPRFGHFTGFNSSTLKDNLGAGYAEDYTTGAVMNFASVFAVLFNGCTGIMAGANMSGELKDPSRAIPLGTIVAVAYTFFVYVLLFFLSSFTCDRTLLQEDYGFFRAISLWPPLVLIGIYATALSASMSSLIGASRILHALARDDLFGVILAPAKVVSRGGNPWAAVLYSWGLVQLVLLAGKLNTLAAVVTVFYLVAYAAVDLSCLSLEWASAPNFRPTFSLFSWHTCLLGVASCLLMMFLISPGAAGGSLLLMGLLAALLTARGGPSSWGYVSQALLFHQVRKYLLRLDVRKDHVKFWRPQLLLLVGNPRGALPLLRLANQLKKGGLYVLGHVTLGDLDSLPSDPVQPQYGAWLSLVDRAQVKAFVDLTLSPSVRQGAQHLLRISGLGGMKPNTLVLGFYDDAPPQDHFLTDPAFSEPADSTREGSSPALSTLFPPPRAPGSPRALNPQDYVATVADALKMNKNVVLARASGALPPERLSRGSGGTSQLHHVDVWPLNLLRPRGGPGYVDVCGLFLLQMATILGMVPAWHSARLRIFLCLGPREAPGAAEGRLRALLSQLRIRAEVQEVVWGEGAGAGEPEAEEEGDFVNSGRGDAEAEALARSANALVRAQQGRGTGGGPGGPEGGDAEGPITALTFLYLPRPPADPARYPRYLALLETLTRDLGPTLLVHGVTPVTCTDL
Sequence of UniProt Q8N5L8 (Q8N5L8 whole entry, looked up): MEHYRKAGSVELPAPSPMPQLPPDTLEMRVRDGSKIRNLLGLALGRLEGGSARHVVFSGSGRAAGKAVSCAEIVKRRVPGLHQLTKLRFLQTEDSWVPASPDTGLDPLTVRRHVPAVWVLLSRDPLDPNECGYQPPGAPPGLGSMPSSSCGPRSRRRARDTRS
Sequence of UniProt Q9Y3L5 (Q9Y3L5 whole entry, looked up): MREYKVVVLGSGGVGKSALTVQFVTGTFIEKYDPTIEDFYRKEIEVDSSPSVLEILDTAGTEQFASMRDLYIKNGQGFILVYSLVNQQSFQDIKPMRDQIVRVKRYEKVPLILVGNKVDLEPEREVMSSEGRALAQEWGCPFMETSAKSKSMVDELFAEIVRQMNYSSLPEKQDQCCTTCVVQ

log2 fold change, inactive:
RAB3D (UniProt O95716) 0.004
RAC1 (UniProt P63000) 0.026
RPS3 (UniProt E9PJN9) 0.2
RALA (UniProt P11233) -0.026
RRP36 (UniProt Q96EU6) 0.118
RAC3 (UniProt P60763) 0.071
SCG3 (UniProt Q8WXD2) 0.091
RPS14 (UniProt P62263) 0.025
SERPINA7 (UniProt P05543) 0.273
RNF220 (UniProt Q5VTB9) -0.021
RAB3GAP2 (UniProt Q9H2M9) 0.091
SEPTIN5 (UniProt Q99719) -0.011
RUFY1 (UniProt Q96T51) 0.042
RPTOR (UniProt Q8N122) -0.048
RALGPS2 (UniProt Q86X27) -0.153
RAB9A (UniProt P51151) -0.015
RCC1 isoform 2 (UniProt P18754) -0.022
RAB33B (UniProt Q9H082) -0.018
RPS16 (UniProt P62249) 0.074
RPS19 (UniProt P39019) 0.057
SCPEP1 (UniProt Q9HB40) 0.004
RPP25L (UniProt Q8N5L8) 0.066
SLC12A9 (UniProt Q9BXP2) -0.021
SCYL3 isoform 2 (UniProt Q8IZE3) -0.09
RAP2C (UniProt Q9Y3L5) 0.017
RSL1D1 (UniProt O76021) 0.01
SLC1A5 (UniProt Q15758) -0.032
RHOA (UniProt P61586) 0.054
SDHC (UniProt Q99643) 0.032
SLC19A1 (UniProt P41440) -0.121
SF3B5 (UniProt Q9BWJ5) 0.021
RPL38 (UniProt P63173) -0.014
RBM17 (UniProt Q96I25) -0.007
RPS6KA5 (UniProt O75582) -0.094
RBM26 isoform 2 (UniProt Q5T8P6) -0.021
RIOK2 (UniProt Q9BVS4) 0.105
RELA (UniProt Q04206) -0.062
